In the supplement of paper PMC11417369:
± gives the standard deviation of the averaged measurements. Over roughly 25,000 sequences, “ln(normalized median fluorescence intensity)” has its median near 8.6; the highest 2% begin near 10. The entries come from a sample that favours the highest values as a whole.

system: PfAP2-EXP AP2 domain (GST-tagged); test: gcPBM binding intensity (ln(normalized median fluorescence intensity)); higher = stronger DNA binding
Summary of the method: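 Alexa488 anti-GST antibody, scanned at 488 nm, detected GST-tagged P. falciparum DNA-binding domains that had been expressed in E. coli and incubated for 1 h on an Agilent 4 × 180k array. The array carried primer-extended double-stranded 36-bp intergenic genomic probes and negative controls. Binding intensity is the highest Masliner-normalised natural-log median intensity across replicate spots of either orientation of each probe.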

Row | Sequence | gcPBM binding intensity (ln)
1 | AACATATAAATAAACTGTACATATATATATATATAT [XGTACX_site1056] | 10.1 ± 0.39
2 | TGTAGTCTGGAGAAAAGTACATAGTATCTGGTAACC [XGTACX_site2025] | 8.62 ± 0.38
3 | AATGATTTTGATTAACGTACGTACAAATATATATAT [XGTACX_site6604] | 9.31 ± 0.057
4 | AAAATATTTCATATATGTACTTAAAAAAAAAAAAAA [XGTACX_site5399] | 8.27 ± 0.38
5 | TACATACAGAAACACACACACACATATATATATATA [CACACA_site2919] | 10 ± 0.28
6 | GTTACATACAGATACACACACATATATATATATATA [CACACA_site4652] | 10.2 ± 0.15
7 | GTTATACTCATATATACACACATATGTAAATATATA [CACACA_site5764] | 8.94 ± 0.58
8 | ATATTCATATATACTTCACACACATTTTATCATTCA [CACACA_site8784] | 8.71 ± 0.39
9 | TTACAAATATTATAATGTACCCATTTTTTTTGCCTT [XGTACX_site6612] | 8.47 ± 0.39
10 | TATAATCATATATACACACACATATATATATATATA [CACACA_site2168] | 10.2 ± 0.43
11 | CAAGAATAAAAATACAAGCACACATGTATGAAATAT [CACACA_site3214] | 8.91 ± 0.42
12 | TATATTAATAATAAGTGTACATATATATATATTTTT [XGTACX_site288] | 8.36 ± 0.3
13 | AACACACACATATATATATATATATATATATATATA [GTGCAC_negctrl_site573] | 10 ± 0.47
14 | GAAATTATGTAAAAAAGTACTAACATACATATATAT [XGTACX_site1794] | 8.61 ± 0.32
15 | AAAAAAAATATACATACATGCATACATAAGTTTCTA [TGCATGCA_site998] | 8.49 ± 0.24
16 | AATACAAAAAAAGGTACACACATAATATATTTATTA [CACACA_site2628] | 8.7 ± 0.34
17 | CATATACATACACATACACACATACACCCATACACA [CACACA_site8514] | 8.77 ± 0.55
18 | TATTATGTTATATATTGTACATGTTTATTGAAACAA [XGTACX_site5605] | 8.66 ± 0.21
19 | TTTCTAGTTACAAGAGTGCATAATATATAAAAATAA [GTGCAC_site9874] | 8.85
20 | TATAGCATAAATATGTGTACATATTTATATGATATT [XGTACX_site6333] | 8.37 ± 0.28
21 | ATGGAAATAAAAAAAAAAAAAAAAAAAAATATATAT [GTGCAC_negctrl_site67] | 8.36 ± 0.33
22 | AAATAAAATACATATAAACACACATATAAACCAACA [CACACA_site8789] | 8.88 ± 0.61

Row | Sequence | gcPBM binding intensity (ln)
23 | AAATAAATAAATATACGTACATATATATAATATATA [XGTACX_site5124] | 8.52 ± 0.15
24 | TATTATTTTTTTATTCTATTAAAAAGAAAAAAATGA [CACACA_negctrl_site407] | 7.95 ± 0.47
25 | AAATTAATATTATGTGCATGCACAAAGAGGAACGAC [TGCATGCA_site754] | 10.7 ± 0.18
26 | ATTTATATTTTTTAATGTACATTTATATGTATACAA [XGTACX_site4555] | 8.78 ± 0.41
27 | TATAGAAAATTTATATGTACATATATATATATATAT [XGTACX_site4451] | 10.1 ± 0.44
28 | ATGCTCAGGAAAACATGTACAAAATTATTTGTTATA [XGTACX_site4306] | 8.31 ± 0.34
29 | TTTAATAATATAATGTGTACTTAAAAATTTATATAT [XGTACX_site5821] | 8.29 ± 0.21
30 | ATTATATAATTGTCTTCACACACACCGATATATATA [CACACA_site8883] | 8.93 ± 0.51
31 | ACCTGTAAAAATGTTTATATATATATATATATATAT [CACACA_negctrl_site1500] | 10.3 ± 0.37
32 | TATAATAATAATTATTGTACGATTAGGTTAATTCAT [XGTACX_site1984] | 8.37 ± 0.23
33 | ACATACACATATACATGTACATATATATATATATAT [XGTACX_site5082] | 10.2 ± 0.2
34 | TAAAAAAATAAATATACACACATATATATATATATA [CACACA_site1089] | 10.2 ± 0.29
35 | TATAACATAGGACACACACACATACATACACAAAAA [CACACA_site5062] | 8.94 ± 0.35
36 | ATATATATATATATATGTACATAATTAATAGCATAT [XGTACX_site1428] | 10.2 ± 0.36
37 | ATATATATATATATTGTACACACATTTATGCATATA [CACACA_site9055] | 10 ± 0.2
38 | AAAAAAAGGTAAAATTGTACATACGCACAAAAATAT [XGTACX_site2887] | 8.73 ± 0.33
39 | CATACACAGAAACACACACACATATATACATATATA [CACACA_site1094] | 8.59 ± 0.56
40 | TACATATACAGACACACACACACACCCCCACAAAAA [CACACA_site495] | 9.88 ± 0.52
41 | TATACATATATTATATGTACATATATATATAATATA [XGTACX_site2942] | 8.29 ± 0.28
42 | ATATATTATTTCTAGTGTACATACCCATATATAATA [XGTACX_site8902] | 8.97 ± 0.33
43 | ATAATACGAATTTGTAGTACATTTATAATAACATGA [XGTACX_site2614] | 8.37 ± 0.17
44 | AATATTTAAGTACTGGTGCGTGTATATAATGATTAA [GTGCAC_site9633] | 8.665 ± 0.078
